Abs 340nm: compound absorbs light at 340 nm | AID 708 | fold change at 10 µM | compound absorbance at 340 nm, fold over control | 65,000 tested, under 10 active;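 active = at 10 µM dose, initial 340 nm absorbance at least 2 fold that of control wells; inactive = change under 2 fold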;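 also: initial absorbance extrapolated from kinetic A340 decline of NADH oxidation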
PMK inhibit: blocks S. pneumoniae phosphomevalonate kinase; 0.49% of 65,000 active; purified PMK, PK/LDH-coupled NADH absorbance 340 nm; inhibition, % at 10 µM;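 active = top-ranked compounds by inhibition in the single 10 µM screen, taking a fixed number of the strongest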
NADH coupling: inhibition of NAD/NADH coupling enzymes, library profiling; 0.02% of 65,000 active; IC50, µM (highest dose often 10 µM); AID 774; coupled PK/LDH NADH assays, four targets;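 active = single-dose screening hits from any of four coupled enzyme assays that gave an IC50 when retested across doses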;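 also: the DPM-DC format reads NADH fluorescence rather than 340 nm absorbance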
Fluor 339 460: intrinsic fluorescence of library compounds, ex339/em460 – biochemical, MLSMR library, data from DPM-DC assay, artefact control, profiling panel | compound autofluorescence, ex339/em460 nm, NADH buffer; hits give high values; 1 = no-compound wells, NADH background | 5.5% of 65,000 active | AID 709 | fluorescence fold increase at 10 µM;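 active = at 10 µM, mean starting fluorescence two-fold or more over control wells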;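 also: signal is the first read of a kinetic run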
DPM-DC inhibit: S. pneumoniae DPM-DC inhibition. purified DPM-DC, PK/LDH coupled NADH fluorescence. calls only at 10 µM. 0.49% of 65,000 active. AID 556;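 active = the 320 compounds with the highest percent inhibition in the single-dose primary screen, excluding strongly autofluorescent ones, cut at about 32% in these data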;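 also: kinetic rate of NADH fluorescence loss reporting ADP formed by the decarboxylase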
Spn MK inh: S. pneumoniae mevalonate kinase inhibition; inhibition, % at 10 µM; purified MK, PK/LDH-coupled NADH absorbance 340 nm; 0.48% of 65,000 active; AID 555;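 active = ranked among the strongest by inhibition in the single 10 µM screen, a fixed top-ranked set picked for dose follow-up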
Each line names hits and unclear results; the compound was inactive in the other large screens. Most compounds without a hit are left out; they make up all but 6.5% or so of the library.

COc1ccc(C2C(C(=O)N3CCOCC3)=C(C)NC3=C2C(=O)CC(C)(C)C3)c(OC)c1 (stereo not drawn)	Fluor 339 460 4.8 (not shown: DPM-DC inhibit)
CCN1CCN(C(C(=O)NC2CCCC2)c2ccc(Cl)cc2)CC1 (stereo not drawn)	none
CN(Cc1ccccc1)Cc1c(F)cccc1F	Spn MK inh 52
CCOc1cc2nc(-c3ccc(OC)c(OC)c3)nc(N3CCOCC3)c2cc1OC	none
COC(=O)C1=CNC=C(C(=O)OC)C1c1ccc(C(=O)OC)cc1	Fluor 339 460 2.1 (not shown: DPM-DC inhibit)
N#Cc1c(-c2ccco2)cc(C2CC2)nc1N	Fluor 339 460 2.3 (not shown: DPM-DC inhibit, Spn MK inh)
COc1ccc(OC)c(S(=O)(=O)NCCC2=CCCCC2)c1	none
CCCNC(=O)c1c(N)n(-c2ccc3c(c2)OCO3)c2nc3ccccc3nc12	none
NC(=O)c1ccsc1NC(=O)COC(=O)c1ccccc1NCc1ccco1	Fluor 339 460 2.1 (not shown: DPM-DC inhibit)
CCCCCn1c2nc3ccccc3nc2c2c(=O)n(CC3CCCO3)c(C)nc21 (stereo not drawn)	Fluor 339 460 4 (not shown: DPM-DC inhibit)
COc1nc2cc(C)ccc2cc1-c1noc(-c2cccnc2)n1	none
N#Cc1nc(-c2ccco2)oc1NCCc1ccccc1	Fluor 339 460 2.1
COC(=O)c1ccc(-c2sc3nc(N4CCOCC4)c4c(c3c2N)CCCC4)o1	Fluor 339 460 2.46 (not shown: DPM-DC inhibit)
Cc1cc(NC(=O)c2ccc3nc(-c4ccccc4)c(-c4ccccc4)nc3c2)no1	none
CCOC(=O)CNc1c(-c2ccc(O)cc2)nc2ccccn12	Fluor 339 460 3.69 (not shown: DPM-DC inhibit)
O=C(NCCNCCO)c1c(O)c2cccc3c2n(c1=O)CCC3	none
Cc1c(N=C2NC(=O)C(CC(=O)Nc3ccccc3)S2)c(=O)n(-c2ccccc2)n1C (stereo not drawn)	none
Cc1ccc(-c2[nH]n3c(=O)c4c(nc3c2C)CCCC4)cc1	Fluor 339 460 2.4
O=C(COC(=O)c1ccccc1Nc1ccccc1)NCc1ccco1	none
CCOc1ccc(S(=O)(=O)NCC2CCCO2)c2cccnc12 (stereo not drawn)	Fluor 339 460 2.2
COc1cc(S(=O)(=O)N2CCN(C)CC2)c(OC)cc1Br	none
Cc1ccc(-c2cc(C(F)(F)F)n3ncc(C(=O)N4CCN(C)CC4)c3n2)cc1	none
CC(=O)c1c(C)nc(C)nc1NC(=O)C(C)C	none
O=C(NCCCN1CCOCC1)c1cc2c(=O)[nH]c3ccccc3c2s1	Fluor 339 460 4.73 (not shown: DPM-DC inhibit)
Cn1c(/C=N/c2nc3ccccc3[nH]2)nc2ccccc21	none
COc1ccc(NC2=NCC(=O)N2c2ccccc2)c(OC)c1	none
Cc1noc(NS(=O)(=O)c2ccc(NC(=O)c3cnc4n(c3=O)CCS4)cc2)c1C	none
COc1cc(OC)cc(-c2cc3nc4c(c(N5CCN(c6cnccn6)CC5)n3n2)CCCC4)c1	Fluor 339 460 2.8
CCOC(=O)c1ccc(N2C(=O)C3C(C2=O)C(C(=O)c2ccc(Cl)cc2)N2CCCC32)cc1 (stereo not drawn)	none
Cc1ccc(-n2c(SCC(=O)NCc3ccco3)nnc2-c2cccnc2)c(C)c1	DPM-DC inhibit active
COc1ccc(-n2nc3ccc(NS(C)(=O)=O)cc3n2)cc1Cl	Fluor 339 460 3.82 (not shown: DPM-DC inhibit)
O=C(Nc1ccc(-c2nc3ncccc3o2)cc1)c1ccc(Br)o1	none (not shown: DPM-DC inhibit)
O=C(Nc1ccc2oc(-c3ccccc3)nc2c1)c1ccc2c(c1)OCCO2	Fluor 339 460 3.2
CC1(CC(=O)O)C(=O)N=C2C=CC=CN21 (stereo not drawn)	Fluor 339 460 2.1 (not shown: DPM-DC inhibit)
COc1ccccc1NC(=O)COc1cccc(-n2cnnn2)c1	none
CCOC(=O)c1cccc(S(=O)(=O)N(CCO)Cc2cc3cc(OC)c(OC)cc3[nH]c2=O)c1	none
COc1cc(OC)cc(-c2nc(-c3cc4cc(C)ccc4nc3OC)no2)c1	Fluor 339 460 2.6
COCCCn1c2nc3ccccc3nc2c2c(=O)n(CC3CCCO3)cnc21 (stereo not drawn)	Fluor 339 460 2.32 (not shown: DPM-DC inhibit)
N/C(Cn1nnc(-c2ccccc2)n1)=N\O	none
CCCNC(=O)N(C)c1nncnc1C(=O)NC	none
COc1cccc(OC)c1OCCCCCc1c(C)n[nH]c1C	none
CCOCCCn1c(=N)c(C(=O)NCc2ccc3c(c2)OCO3)cc2c(=O)n3ccccc3nc21	none
Cc1nn(-c2ccccc2)c2c1C(O)n1c(nc3ccccc31)S2 (stereo not drawn)	Spn MK inh active
CCOc1cccc2cc(-c3nnc(-c4ccccc4)o3)c(=O)oc12	none
CC1=CCP(=O)(c2ccccc2)C1 (stereo not drawn)	none
CCc1ccc2[nH]c(=O)c(CN(CCN(CC)CC)C(=O)NC3CCCCC3)cc2c1	none
CC(C)(C)NC(=O)CN(C(=O)C1CSC(=O)C1)c1ccc2c(c1)OCCO2 (stereo not drawn)	none
Cc1ccc(S(=O)(=O)N2CCOCC2)cc1C(=O)NCc1ccco1	none
COC(=O)c1ccccc1NC(=O)CSc1nnc(Cc2ccc(Cl)cc2)o1	none
Cc1n[nH]c(C)c1N1C(=O)c2cccc3c(N4CCCCCC4)ccc(c23)C1=O	PMK inhibit 32.0
COc1cc(NC(=O)c2cccs2)c(C(=O)OCC(=O)NCc2ccco2)cc1OC	DPM-DC inhibit active
COC(=O)C1=CN(C(C)C)C=C(C(=O)OC)C1c1cccc(OC)c1	Fluor 339 460 2.2 (not shown: DPM-DC inhibit)
CCn1c(CC(C)C)n[nH]c1=S	Spn MK inh 44
CCOC(=O)Cc1c(C)c2c(O)cc(O)cc2oc1=O	Fluor 339 460 2.43 (not shown: DPM-DC inhibit)
CCOC(=O)C1CCN(S(=O)(=O)c2cccc(-c3csc(C)n3)c2)CC1	none
O=C(NC1CCCCC1)C(c1ccc(Cl)cc1)N(C(=O)c1cnccn1)c1ccc2c(c1)OCO2 (stereo not drawn)	none
Oc1ccc(-c2nc3ccccn3c2NCc2ccc3c(c2)OCO3)cc1	Fluor 339 460 3.71 (not shown: DPM-DC inhibit)
Cc1cccc2[nH]c3c(=O)n(CCN4CCNCC4)cnc3c12	Fluor 339 460 2.5
CCN(CC)C(=O)C1CCCN(Cc2ccccc2F)C1 (stereo not drawn)	none
CCOc1cc(N2CCOCC2)c(OCC)cc1NC(=O)Cc1cn2ccsc2n1	none
COc1cccc(N2CC(O)=C(c3nc4ccccc4c(=O)[nH]3)C2=N)c1	Fluor 339 460 2.1 (not shown: DPM-DC inhibit)
O=C(CCS(=O)(=O)c1cccs1)NC1CCCCCC1	none
Cc1cc(NCCN2CCOCC2)n2nc(C)c(-c3ccccc3)c2n1	none
COc1ccc(-c2c3c(nc4sc(C(=O)Nc5cc(C)on5)c(N)c24)CCC3)cc1	Fluor 339 460 2.6, DPM-DC inhibit active
COc1ccc(C2C=C(c3cccs3)Nc3nc(CCCO)nn32)cc1 (stereo not drawn)	Fluor 339 460 3.93 (not shown: DPM-DC inhibit)
CCc1c(C)c2ccc(OCC(=O)OC)cc2oc1=O	Fluor 339 460 2.9 (not shown: DPM-DC inhibit)
CC(NC(=O)c1cccc(N2CCCC2=O)c1)c1ccc2c(c1)OCCO2 (stereo not drawn)	DPM-DC inhibit active
N#Cc1nc(COc2ccccc2)oc1N1CCN(c2cccc(Cl)c2)CC1	none
Clc1cccc(Nc2ncnc3c2cnn3-c2ccccc2)c1	Fluor 339 460 2.12
O=C(O)c1ccccc1C1=Nc2ccc(O)cc2Oc2cc(O)ccc21	none
CCCCCCN=CC1=C(O)C(C(=O)OC)C(C)(C)CC1=O (stereo not drawn)	none
O=S(=O)(Nn1cnnc1)c1ccccc1Cl	none
Cc1ccc(-c2nc(C#N)c(NCCN3CCCCC3)o2)cc1	Fluor 339 460 2.1 (not shown: DPM-DC inhibit)

High-throughput results (PubChem BioAssay)
